Shn3 3UTR inh = Schnurri-3 reporter inhibition in Clone20 osteoblasts; AID 588674; inhibition, % at 12.5 µM; Clone20 osteoblast Shn3 3'UTR firefly luciferase, 24 h; actives 0.52% (n = 360,000);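 active = mean inhibition of at least 75% with every replicate also reaching 75%; inconclusive = mean inhibition at least 75% but some replicate below; inactive = mean inhibition below 75%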;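 also: 0% = median of neutral control wells and 100% = pilot-screen positive control compound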
Peg3 prom inh-1 = Peg3 promoter activity inhibition | HeLa PEG-Prom luciferase reporter, luminescence, overnight | inhibition, % at 20 µM | AID 588405 | actives 1.7% (n = 360,000);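 active = inhibition of at least 50% at 20 µM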
MITF TRPM1 inh = inhibitors of MITF-driven TRPM1 promoter in melanoma cells; AID 488899; SK-MEL-5 TRPM1 promoter luciferase, 24 h; actives 0.83% (n = 330,000); inhibition, % at 12.5 µM;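 active = mean inhibition across replicates of 60% or more, whatever share of single replicates reaches that level; inconclusive = some that reach 60%, reason not given; inactive = mean inhibition across replicates below 60%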
KKLEB cytotox = reduces viability of KKLEB cystic fibrosis airway cells; AID 602141; actives 0.36% (n = 360,000); KKLEB CF airway cells viability, ATPlite luminescence, overnight; active compounds read low; cells stimulated with P. aeruginosa culture filtrate; activity change (cytotoxicity), % at 5 µM;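 active = corrected activity change at or below -50% at 5 µM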
HIF-2a block = inhibitors of HIF-2a; 786-0 RCC cells HIF-2a reporter, luciferase luminescence, overnight; inhibition, % at 18.8 µM; actives 0.72% (n = 360,000);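 active = inhibition of the luminescence signal of 40% or more relative to plate controls, in a single-dose primary screen at 18.75 µM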
CF NFkB block = blocks PAF-induced NF-kB reporter in cystic fibrosis cells; KKLEB NF-kB-GFP reporter, GFP fluorescence overnight; inhibition, % at 5 µM; actives 0.86% (n = 360,000); AID 588850;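 active = at least 50% inhibition at 5 µM, scaled per plate between neutral and stimulator controls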;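 also: PAF is a Pseudomonas aeruginosa culture filtrate used as stimulus; plate controls were PAF-stimulated DMSO wells for no effect and unstimulated DMSO wells for full effect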
Peg3 prom inh-2 = Peg3 promoter inhibition confirmation; shares compounds with Peg3 prom inh-1; HeLa PEG-Prom luciferase reporter, luminescence, overnight; inhibition, % at 20 µM; actives 84% (n = 1,300); AID 602417;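 active = at 20 µM dose, 40% or more inhibition averaged across four replicates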
An asterisk follows results filed as active; ? = inconclusive; . = no result given. A selection: hits, their analogues and other compounds. The true share with any hit is near 2.7%.

SMILES | Shn3 3UTR inh | Peg3 prom inh-1 | MITF TRPM1 inh | KKLEB cytotox | HIF-2a block | CF NFkB block | Peg3 prom inh-2
CC1OC(CCc2cccc(Cl)c2)Cc2[nH]c(=S)[nH]c(=O)c21 (stereo unspecified) | . | . | . | . | 7.8 | . | .
COc1ccc(/C=C2\SC(=S)N(CCCC(=O)NNC(=O)c3ccccc3O)C2=O)cc1 | 80.4 | 71.1* | 92.1* | -0.8 | 90.4* | 5.5 | 71.5*
CC(=O)N1CCN(c2ccc(NC(=O)c3ccc(Br)o3)cc2Cl)CC1 | . | -52.5 | 15.6 | 8.0 | -96.1 | -14.3 | .
CC1=C(C(=O)N2CCCCCC2)CC(CC(=O)NC2CCCCC2)C(=O)N1Cc1ccc(F)cc1 (stereo unspecified) | . | . | . | . | -1.3 | . | .
O=C(COC(=O)c1c2c(nc3ccccc13)/C(=C\c1cccs1)CCC2)Nc1ccccc1 | 47.0 | 54.5* | -9.1 | 15.3 | 15.8 | -38.1 | 60.0*
O=C(c1ccco1)N1CCN(c2ncnc3c2[nH]c2ccc(Br)cc23)CC1 | 27.0 | 73.3* | -5.8 | 2.6 | 15.9 | -42.5 | 84.9*
CC(=O)NC(c1ccc(F)c(F)c1)c1nc(-c2ccccc2C)cs1 (stereo unspecified) | -2.2 | 6.6 | . | 6.2 | -11.7 | -8.9 | .
O=S(=O)(c1ccccc1)n1cc(-c2cccc3nccn23)c2ccccc21 | 34.8 | 9.7 | . | -15.8 | 3.2 | -25.8 | .
CCCCCN1C=CC(=C2C(=O)c3ccccc3C2=O)C=C1 | 93.1* | 103.1* | 99.1* | -82.4* | 88.2* | -5.3 | 90.6*
COc1ccc(OC)c(NC(=O)c2cc3c(Cl)nc4ccccc4c3s2)c1 | 6.0 | 64.5* | 8.4 | -26.4 | 6.3 | 18.2 | 20.1
Cc1cc(C)c(C)c(S(=O)(=O)N2CCN(c3ccccn3)CC2)c1C | 4.2 | 20.9 | 2.2 | -2.4 | 13.0 | -7.5 | .
COc1ccc(OC)c(NC(=O)Nc2nc(C(N)c3ccccc3Cl)cs2)c1 (stereo unspecified) | 14.3 | 3.5 | . | -6.2 | -18.8 | -3.7 | .
COc1ncnc2c1ncn2CCCN1CCN(C(=O)C2CC2)CC1 | -13.7 | 7.1 | . | 22.4 | 9.1 | -12.9 | .
Nc1nonc1-n1nnc(C(=O)N/N=C/c2cc(Br)ccc2O)c1CNc1ccccc1 | 58.6 | 55.7* | 27.7 | -31.7 | 2.8 | 26.2 | 71.5*
C[C@H](CO)N1C[C@H](C)[C@@H](CN(C)CC2CCOCC2)Oc2cc(C#Cc3ccccc3F)ccc2S1(=O)=O | 23.0 | 23.8 | . | -4.7 | 6.2 | 24.6 | .
COc1ccc(-c2cc(C(=O)N(C)Cc3cccc(OC)c3OC)c3ccccc3n2)cc1OC | 23.3 | 55.1* | -16.8 | -14.4 | -6.4 | 9.2 | 56.2*
COc1cc(CNC(=O)Nc2nnc([C@H]3C[C@H](O)[C@@H](CO)O3)s2)cc(OC)c1OC | 21.6 | 1.7 | . | 12.5 | 8.5 | -2.0 | .
CCOC(=O)c1c(NC(=O)COc2ccccc2C#N)sc2c1CC(C)(C)NC2(C)C | 11.6 | 28.7 | 52.7 | -21.7 | 10.0 | 12.3 | .
Cc1c(C)c2cccnc2c2ncccc12 | 82.6 | 56.6* | 82.8* | -28.4 | -15.0 | 12.6 | 42.8*
N/C(=N\OC(=O)c1ccccc1Cl)c1ccccn1 | 42.8 | 59.2* | 66.3* | -36.9 | 30.1 | -17.0 | 6.1
CCOC(=O)c1sc2nc(CSc3ccccc3)nc(N3CCCN(C)CC3)c2c1C | 5.0 | 64.8* | 14.5 | -13.2 | 9.4 | 12.1 | 94.1*
O=C(Nc1ccccc1C(=O)Nc1nnc(C(F)(F)F)s1)c1ccccc1 | 55.6 | 59.1* | -0.7 | -53.3* | -11.8 | 49.6 | 86.9*
O=C(Nc1nc(-c2ccc3ccccc3c2)cs1)c1ccc(N2C(=O)CCC2=O)cc1 | 15.6 | 55.8* | 20.4 | -12.1 | -8.6 | 18.0 | 17.2
O=C(CCN1C(=O)NC2(CCCC2)C1=O)Nc1ccc(Sc2ccc(Br)cc2)cc1 | 1.0 | 17.8 | . | -10.5 | -9.8 | -3.2 | .
CC1=NN(c2ccccc2)C(=O)/C1=C/C=C/c1ccccc1 | ? | 112.5* | 69.1* | 11.3 | 68.0* | 39.9 | 21.7
SMILES | Shn3 3UTR inh | Peg3 prom inh-1 | MITF TRPM1 inh | KKLEB cytotox | HIF-2a block | CF NFkB block | Peg3 prom inh-2
COc1ccc(CC(N)c2csc(Nc3cc(Oc4ccccc4)ncn3)n2)cc1 (stereo unspecified) | -6.6 | 35.6 | . | -6.8 | 13.0 | -8.9 | .
COc1ccc2c(c1)sc1nc(-c3ccccc3)cn12 | ? | 85.1* | 90.8* | -96.2* | 78.4* | 22.4 | 73.9*
CCCCNC(=O)C1(C)CCCCN1C(=O)c1oc2ccccc2c1C (stereo unspecified) | 6.9 | 18.0 | . | 4.6 | 13.2 | 0.3 | .
COc1ccc2c(C#CCCO)c(-c3ccc(S(C)(=O)=O)cc3)sc2c1 | -8.8 | 50.2* | -2.5 | -19.4 | 9.9 | 7.0 | 42.2*
Cc1csc2nc(COC(=O)c3ccc(Cl)c([N+](=O)[O-])c3)cc(=O)n12 | 4.4 | 59.2* | 33.7 | -11.2 | 4.6 | 26.4 | -1.2
COC(=O)c1c(-c2ccsc2)sc2ccc(-c3cc(OC)c(OC)c(OC)c3)cc12 | 5.1 | 16.5 | -4.0 | -8.1 | 0.7 | 34.8 | .
COc1cc(NC(=O)c2sc3ncn(CC(=O)N4CCCCC4C)c(=O)c3c2C)cc(OC)c1OC (stereo unspecified) | -10.9 | -0.5 | . | -17.1 | 12.6 | -0.6 | .
O=c1c(CO)cc(CO)cc(CO)c1O | -9.6 | -11.2 | 0.7 | 1.5 | 0.5 | -12.6 | .
COc1cccc(NC(=O)CN(C)C(=O)c2cc(-c3ccc(F)cc3)nc3ccccc23)c1 | 13.1 | 63.1* | -20.2 | -18.7 | -7.6 | 1.0 | 72.8*
COc1cc(CNC(C)(C)CO)cc(Br)c1OCc1ccc(Cl)cc1 | 2.4 | 80.7* | -12.7 | -11.0 | -18.2 | 12.6 | 91.1*
Cc1ccc(-c2nnc(-c3ccc(NC(=O)Cc4cccs4)cc3)o2)cc1 | -0.9 | 55.5* | 41.0 | -77.2* | -19.9 | 71.1* | 16.8
COC(=O)CSC1=NS(=O)(=O)c2ccccc21 | -3.7 | 73.6* | 53.5 | 2.3 | -20.6 | 7.3 | 80.5*
O=C1OC(c2cc(Br)c(O)c(Br)c2)c2ccccc21 (stereo unspecified) | 14.5 | 7.4 | -0.8 | -2.2 | -1.3 | 7.2 | .
COc1ccc(-c2ccc3[nH]c4c(c3c2)CCN2C[C@@H]([C@H](C)O)[C@@H](N(C)C(=O)Nc3cc(Cl)cc(Cl)c3)C[C@@H]42)cc1 | 20.3 | 63.6* | . | 1.4 | 9.5 | 0.6 | 60.9*
N=c1c2c(-c3ccccc3)c(-c3ccccc3)n(Cc3ccccc3)c2ncn1CCO | -3.1 | 98.5* | 26.0 | -9.9 | 34.3 | 16.3 | 95.8*
CN(Cc1cccc(F)c1)C(=O)c1cccc(S(=O)(=O)N2CCN(Cc3ccccc3)CC2)c1 | 8.8 | 12.2 | 13.6 | 13.9 | 21.4 | -17.2 | .
O=[N+]([O-])c1ccccc1-c1ccc(/C=N/n2cnnc2)o1 | 14.1 | 14.6 | 0.7 | 10.1 | -14.9 | -54.8 | .
CN(C)CCNc1ccc2nnn3c4ccc(O)cc4c(=O)c1c23 | -10.9 | 74.9* | 25.4 | -16.6 | 27.0 | -30.2 | 55.8*
